The supplement of paper PMC10849652
The full data set covers some 7,900 targets. This sample favours those with a hit. About 0.6% of all pairs of compound and target were hits.

Assays:
Test in all cases: log2 fold change, soluble protein after heating vs DMSO (PISA); higher = thermal stabilisation; K562 cells, 10 uM, 30 min; active = over 0.2 and 3.5 SD of the protein, either way, in both replicates (recomputed)
[1] = compound: COC1=CC=C(C=C1)CN2C=CC3=C2C=C(C=C3)C(=O)NO
How it was run: (§1)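 Soluble protein was defined as the supernatant after 21,000xg for 90 min. It came from K562 cells at 2×10^6 cells/mL given 10 μM compound for 30 min, heated in aliquots for 3 min across 48°C-58°C, pooled, and extracted in PBS with 0.5% NP-40 at 4°C, and was quantified by TMTpro 16plex LC-MS/MS with equalised channel sums. Thermal stability against control samples, from duplicates, is reported as log2 fold change.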

filanesib = compound: CON(C)C(=O)N1N=C(c2cc(F)ccc2F)S[C@@]1(CCCN)c1ccccc1 [filanesib]
How it was run: as §1

zotarolimus = compound: CO[C@H]1C[C@@H]2CC[C@@H](C)[C@@](O)(O2)C(=O)C(=O)N2CCCC[C@H]2C(=O)O[C@H]([C@H](C)C[C@@H]2CC[C@H](n3cnnn3)[C@H](OC)C2)CC(=O)[C@H](C)/C=C(\C)[C@@H](O)[C@@H](OC)C(=O)[C@H](C)C[C@H](C)/C=C/C=C/C=C/1C [zotarolimus]
How it was run: as §1

idasanutlin = compound: COc1cc(C(=O)O)ccc1NC(=O)[C@@H]1N[C@@H](CC(C)(C)C)[C@](C#N)(c2ccc(Cl)cc2F)[C@H]1c1cccc(Cl)c1F [idasanutlin]
How it was run: as §1

alisertib = compound: COc1cc(Nc2ncc3c(n2)-c2ccc(Cl)cc2C(c2c(F)cccc2OC)=NC3)ccc1C(=O)O [alisertib]
How it was run: as §1

[2] = compound: COc1cc2nc(-c3cc(F)ccc3O)nc(N[C@@H]3CNC[C@H]3C(C)(C)O)c2cc1OC
How it was run: as §1

gefitinib = compound: COc1cc2ncnc(Nc3ccc(F)c(Cl)c3)c2cc1OCCCN1CCOCC1 [gefitinib]
How it was run: as §1

[3] = compound: COc1cccc2cc(-c3nc([C@H]4CC[C@H](C(=O)O)CC4)n4ncnc(N)c34)[nH]c12
How it was run: as §1

lapatinib = compound: CS(=O)(=O)CCNCc1ccc(-c2ccc3ncnc(Nc4ccc(OCc5cccc(F)c5)c(Cl)c4)c3c2)o1 [lapatinib]
How it was run: as §1

pictilisib = compound: CS(=O)(=O)N1CCN(Cc2cc3nc(-c4cccc5[nH]ncc45)nc(N4CCOCC4)c3s2)CC1 [pictilisib]
How it was run: as §1

Measured: log2 fold change

CSNK1D (UniProt P48730)
UniProt P48730, sequence (P48730 whole entry, looked up): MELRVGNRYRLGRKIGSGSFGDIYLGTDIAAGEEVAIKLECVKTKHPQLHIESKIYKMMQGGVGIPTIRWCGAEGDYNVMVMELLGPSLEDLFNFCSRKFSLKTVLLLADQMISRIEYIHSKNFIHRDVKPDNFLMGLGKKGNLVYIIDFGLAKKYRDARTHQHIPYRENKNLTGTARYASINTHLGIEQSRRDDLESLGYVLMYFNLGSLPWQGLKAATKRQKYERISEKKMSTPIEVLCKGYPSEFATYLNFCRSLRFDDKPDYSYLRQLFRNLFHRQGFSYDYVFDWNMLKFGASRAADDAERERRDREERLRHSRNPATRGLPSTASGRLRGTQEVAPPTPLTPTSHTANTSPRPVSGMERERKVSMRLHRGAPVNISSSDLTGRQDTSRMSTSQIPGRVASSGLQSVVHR
inactive: [1] 0.045 | filanesib 0.153 | zotarolimus -0.019 | idasanutlin 0.027 | alisertib -0.016 | [2] -0.049 | gefitinib -0.006 | [3] -0.009 | lapatinib 0.041 | pictilisib -0.053

CDK11B (UniProt P21127)
inactive: [1] -0.253 | filanesib -0.009 | zotarolimus -0.046 | idasanutlin -0.094 | alisertib 0.011 | [2] 0.151 | gefitinib 0.095 | [3] 0.097 | lapatinib -0.069 | pictilisib -0.057

CHMP4C (UniProt Q96CF2)
inactive: [1] 0.163 | filanesib 0.014 | zotarolimus -0.028 | idasanutlin -0.001 | alisertib 0.037 | [2] 0.064 | gefitinib -0.014 | [3] 0.02 | lapatinib -0.027 | pictilisib -0.005

COMMD2 (UniProt Q86X83)
inactive: [1] -0.039 | filanesib 0.058 | zotarolimus 0.124 | idasanutlin -0.058 | alisertib -0.126 | [2] 0.076 | gefitinib 0.018 | [3] 0.001 | lapatinib 0.02 | pictilisib 0.007

CHCHD4 isoform 2 (UniProt Q8N4Q1)
inactive: [1] 0 | filanesib -0.059 | zotarolimus 0.032 | idasanutlin -0.043 | alisertib -0.099 | [2] -0.285 | gefitinib 0.011 | [3] 0.102 | lapatinib 0.341 | pictilisib -0.016

CDK5 (UniProt Q00535)
inactive: [1] 0.004 | filanesib 0.024 | zotarolimus -0.003 | idasanutlin -0.099 | alisertib -0.046 | [2] 0.054 | gefitinib 0.002 | [3] 0 | lapatinib -0.033 | pictilisib -0.011

CDK5RAP1 (UniProt Q96SZ6)
active: [1] -0.395
inactive: filanesib -0.049 | zotarolimus 0.066 | idasanutlin -0.076 | alisertib -0.057 | [2] 0.131 | gefitinib -0.074 | [3] 0.055 | lapatinib -0.034 | pictilisib 0.075

CCNT1 (UniProt O60563)
UniProt O60563, sequence (O60563 whole entry, looked up): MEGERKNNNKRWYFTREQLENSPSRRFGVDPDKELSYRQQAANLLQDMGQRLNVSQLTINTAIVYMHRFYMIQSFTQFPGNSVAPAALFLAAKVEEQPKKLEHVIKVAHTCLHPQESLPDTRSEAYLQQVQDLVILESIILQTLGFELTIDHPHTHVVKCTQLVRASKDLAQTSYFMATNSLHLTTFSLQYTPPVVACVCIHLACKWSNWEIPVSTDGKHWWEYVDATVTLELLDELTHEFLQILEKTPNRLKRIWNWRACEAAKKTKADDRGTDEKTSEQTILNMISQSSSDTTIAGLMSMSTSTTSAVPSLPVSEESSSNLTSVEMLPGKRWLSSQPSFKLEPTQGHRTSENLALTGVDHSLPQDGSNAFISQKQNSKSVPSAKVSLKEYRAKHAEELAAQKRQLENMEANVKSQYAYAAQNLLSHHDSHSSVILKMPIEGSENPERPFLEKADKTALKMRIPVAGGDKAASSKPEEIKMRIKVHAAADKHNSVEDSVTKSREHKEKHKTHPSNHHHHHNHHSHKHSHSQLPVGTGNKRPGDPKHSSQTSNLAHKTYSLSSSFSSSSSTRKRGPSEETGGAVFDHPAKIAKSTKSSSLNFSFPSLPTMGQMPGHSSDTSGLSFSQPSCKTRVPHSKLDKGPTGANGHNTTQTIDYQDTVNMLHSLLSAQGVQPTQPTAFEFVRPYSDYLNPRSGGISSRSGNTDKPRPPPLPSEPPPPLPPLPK
active: [2] -0.371
inactive: [1] -0.05 | filanesib 0.13 | zotarolimus 0.044 | idasanutlin 0.109 | alisertib -0.093 | gefitinib 0.021 | [3] -0.158 | lapatinib 0.098 | pictilisib -0.049

CRK (UniProt P46108)
UniProt P46108, sequence (P46108 whole entry, looked up): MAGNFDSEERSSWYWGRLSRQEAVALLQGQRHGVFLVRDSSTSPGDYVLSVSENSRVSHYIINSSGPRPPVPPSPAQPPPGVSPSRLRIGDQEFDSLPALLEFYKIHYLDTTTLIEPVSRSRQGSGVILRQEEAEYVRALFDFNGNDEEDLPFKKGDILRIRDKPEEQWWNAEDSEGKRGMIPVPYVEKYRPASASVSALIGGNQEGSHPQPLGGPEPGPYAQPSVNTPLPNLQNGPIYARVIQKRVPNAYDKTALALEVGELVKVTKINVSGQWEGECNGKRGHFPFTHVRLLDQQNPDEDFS
inactive: [1] 0.072 | filanesib 0.008 | zotarolimus 0.144 | idasanutlin 0.061 | alisertib -0.107 | [2] 0.011 | gefitinib -0.006 | [3] 0.025 | lapatinib 0.012 | pictilisib 0.043

CELF2 isoform 3 (UniProt O95319)
inactive: [1] 0.115 | filanesib 0.052 | zotarolimus -0.035 | idasanutlin -0.044 | alisertib -0.122 | [2] 0.1 | gefitinib -0.027 | [3] -0.006 | lapatinib 0.032 | pictilisib 0.051

CDC26 (UniProt Q8NHZ8)
UniProt Q8NHZ8, sequence (Q8NHZ8 whole entry, looked up): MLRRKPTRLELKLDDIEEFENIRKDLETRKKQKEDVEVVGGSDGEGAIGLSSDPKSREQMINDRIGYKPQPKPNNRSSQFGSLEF
inactive: [1] -0.031 | filanesib 0.085 | zotarolimus -0.011 | idasanutlin -0.053 | alisertib -0.023 | [2] 0 | gefitinib 0.003 | [3] -0.017 | lapatinib -0.023 | pictilisib -0.125

COPS3 (UniProt Q9UNS2)
inactive: [1] 0.12 | filanesib -0.035 | zotarolimus -0.004 | idasanutlin -0.09 | alisertib -0.012 | [2] 0.008 | gefitinib -0.031 | [3] 0.052 | lapatinib -0.015 | pictilisib -0.063

CSTF3 (UniProt Q12996)
UniProt Q12996, sequence (Q12996 whole entry, looked up): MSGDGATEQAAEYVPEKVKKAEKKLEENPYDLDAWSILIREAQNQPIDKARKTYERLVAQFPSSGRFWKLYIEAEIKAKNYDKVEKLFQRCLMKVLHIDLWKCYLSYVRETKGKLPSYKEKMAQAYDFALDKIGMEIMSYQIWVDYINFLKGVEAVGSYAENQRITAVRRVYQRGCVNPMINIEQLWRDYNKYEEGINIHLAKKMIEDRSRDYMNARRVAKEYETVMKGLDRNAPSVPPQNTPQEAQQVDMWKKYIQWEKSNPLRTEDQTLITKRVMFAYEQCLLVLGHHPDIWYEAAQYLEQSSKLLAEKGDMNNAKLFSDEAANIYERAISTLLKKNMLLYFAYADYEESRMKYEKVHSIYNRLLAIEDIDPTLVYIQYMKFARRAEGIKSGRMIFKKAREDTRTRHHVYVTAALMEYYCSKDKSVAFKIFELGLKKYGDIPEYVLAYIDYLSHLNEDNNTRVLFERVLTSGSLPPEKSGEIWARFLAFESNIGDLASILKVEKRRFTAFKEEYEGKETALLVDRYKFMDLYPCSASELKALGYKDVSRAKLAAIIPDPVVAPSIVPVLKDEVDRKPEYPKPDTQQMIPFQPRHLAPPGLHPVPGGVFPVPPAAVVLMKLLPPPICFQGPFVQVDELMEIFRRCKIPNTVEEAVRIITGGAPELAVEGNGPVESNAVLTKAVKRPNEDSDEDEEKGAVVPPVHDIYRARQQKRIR
inactive: [1] -0.008 | filanesib -0.041 | zotarolimus -0.033 | idasanutlin -0.087 | alisertib -0.056 | [2] 0.176 | gefitinib -0.005 | [3] 0.022 | lapatinib -0.012 | pictilisib 0.066

CHAMP1 (UniProt Q96JM3)
UniProt Q96JM3, sequence (Q96JM3 whole entry, looked up): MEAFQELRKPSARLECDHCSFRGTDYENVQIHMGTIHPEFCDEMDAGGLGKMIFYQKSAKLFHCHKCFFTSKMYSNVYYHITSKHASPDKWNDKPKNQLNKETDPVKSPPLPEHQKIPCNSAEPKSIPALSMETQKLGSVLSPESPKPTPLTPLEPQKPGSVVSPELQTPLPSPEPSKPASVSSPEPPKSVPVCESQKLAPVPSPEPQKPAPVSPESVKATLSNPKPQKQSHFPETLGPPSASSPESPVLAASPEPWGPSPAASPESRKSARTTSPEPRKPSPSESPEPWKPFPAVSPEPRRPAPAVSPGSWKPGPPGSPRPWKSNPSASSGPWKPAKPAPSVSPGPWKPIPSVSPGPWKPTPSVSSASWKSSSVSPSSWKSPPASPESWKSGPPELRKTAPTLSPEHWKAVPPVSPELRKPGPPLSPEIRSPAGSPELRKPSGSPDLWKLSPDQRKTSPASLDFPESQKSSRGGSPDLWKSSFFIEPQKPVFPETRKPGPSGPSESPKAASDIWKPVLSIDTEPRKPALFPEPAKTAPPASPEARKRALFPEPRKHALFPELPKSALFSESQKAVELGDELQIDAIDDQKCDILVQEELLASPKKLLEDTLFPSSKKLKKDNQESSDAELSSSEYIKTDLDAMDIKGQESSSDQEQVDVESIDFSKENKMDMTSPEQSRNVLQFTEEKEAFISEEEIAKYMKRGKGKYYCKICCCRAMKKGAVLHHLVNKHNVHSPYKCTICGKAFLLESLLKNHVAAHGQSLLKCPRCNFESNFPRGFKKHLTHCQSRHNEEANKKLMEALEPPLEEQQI
inactive: [1] -0.001 | filanesib -0.008 | zotarolimus 0.07 | idasanutlin 0.005 | alisertib 0.006 | [2] 0.025 | gefitinib 0.029 | [3] 0.022 | lapatinib -0.065 | pictilisib 0.107

C4orf33 (UniProt Q8N1A6)
inactive: [1] -0.055 | filanesib 0.072 | zotarolimus -0.009 | idasanutlin -0.054 | alisertib -0.17 | [2] -0.026 | gefitinib 0.029 | [3] 0.061 | lapatinib 0 | pictilisib 0.049

CHAF1A (UniProt Q13111)
inactive: [1] -0.149 | filanesib 0.143 | zotarolimus -0.145 | idasanutlin 0.05 | alisertib 0 | [2] 0.007 | gefitinib 0.169 | [3] 0.004 | lapatinib 0.169 | pictilisib 0.031

CCZ1 (UniProt P86791)
inactive: [1] 0.052 | filanesib -0.062 | zotarolimus 0.044 | idasanutlin -0.015 | alisertib -0.072 | [2] -0.036 | gefitinib 0.013 | [3] 0.018 | lapatinib -0.005 | pictilisib -0.047

CSNK2A2 (UniProt P19784)
inactive: [1] -0.042 | filanesib -0.019 | zotarolimus -0.003 | idasanutlin -0.094 | alisertib 0.001 | [2] -0.177 | gefitinib -0.031 | [3] 0.033 | lapatinib 0.02 | pictilisib 0.128

CMTM3 (UniProt Q96MX0)
inactive: [1] -0.122 | filanesib 0.105 | zotarolimus -0.075 | idasanutlin -0.045 | alisertib -0.069 | [2] -0.018 | gefitinib 0.021 | [3] 0.035 | lapatinib -0.062 | pictilisib -0.091

CPQ (UniProt Q9Y646)
inactive: [1] -0.014 | filanesib -0.05 | zotarolimus -0.058 | idasanutlin -0.093 | alisertib -0.054 | [2] 0.01 | gefitinib 0.038 | [3] 0.047 | lapatinib -0.014 | pictilisib 0.027

CCAR2 isoform 2 (UniProt Q8N163)
UniProt Q8N163, sequence (Q8N163 whole entry, looked up): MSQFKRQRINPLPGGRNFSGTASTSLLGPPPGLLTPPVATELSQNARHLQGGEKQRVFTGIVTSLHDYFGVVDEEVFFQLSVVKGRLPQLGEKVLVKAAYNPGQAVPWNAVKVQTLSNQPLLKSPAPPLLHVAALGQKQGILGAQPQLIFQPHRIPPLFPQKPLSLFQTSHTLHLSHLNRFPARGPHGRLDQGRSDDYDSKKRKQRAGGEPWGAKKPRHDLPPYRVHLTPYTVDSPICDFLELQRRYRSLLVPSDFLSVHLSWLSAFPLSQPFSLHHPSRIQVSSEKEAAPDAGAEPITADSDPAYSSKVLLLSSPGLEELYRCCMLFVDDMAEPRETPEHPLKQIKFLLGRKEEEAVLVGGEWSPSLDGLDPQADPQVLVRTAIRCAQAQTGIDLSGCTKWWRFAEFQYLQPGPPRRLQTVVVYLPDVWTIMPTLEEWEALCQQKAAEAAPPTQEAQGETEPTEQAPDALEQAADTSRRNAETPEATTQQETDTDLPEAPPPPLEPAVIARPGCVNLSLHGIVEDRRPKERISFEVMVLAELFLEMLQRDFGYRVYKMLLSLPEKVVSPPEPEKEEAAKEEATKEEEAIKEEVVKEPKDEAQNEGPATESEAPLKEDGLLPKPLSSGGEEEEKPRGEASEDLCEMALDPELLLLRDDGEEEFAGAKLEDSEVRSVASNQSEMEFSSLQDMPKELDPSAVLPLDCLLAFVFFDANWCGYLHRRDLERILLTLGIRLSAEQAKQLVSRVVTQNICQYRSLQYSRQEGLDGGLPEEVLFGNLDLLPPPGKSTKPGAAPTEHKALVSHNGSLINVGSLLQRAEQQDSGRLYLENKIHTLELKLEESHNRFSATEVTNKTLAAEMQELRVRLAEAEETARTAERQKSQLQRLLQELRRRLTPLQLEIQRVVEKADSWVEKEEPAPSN
inactive: [1] -0.038 | filanesib 0.024 | zotarolimus 0.063 | idasanutlin -0.065 | alisertib -0.072 | [2] -0.187 | gefitinib -0.03 | [3] -0.042 | lapatinib 0.04 | pictilisib -0.034

CSK (UniProt P41240)
inactive: [1] 0.034 | filanesib -0.049 | zotarolimus 0.007 | idasanutlin -0.056 | alisertib -0.018 | [2] 0.024 | gefitinib 0.024 | [3] -0.049 | lapatinib 0.008 | pictilisib 0.02

C16orf58 (UniProt Q96GQ5)
inactive: [1] -0.059 | filanesib -0.148 | zotarolimus -0.043 | idasanutlin -0.053 | alisertib -0.009 | [2] -0.009 | gefitinib 0.044 | [3] 0.037 | lapatinib 0.004 | pictilisib 0.015

COMT (UniProt P21964)
inactive: [1] -0.097 | filanesib -0.054 | zotarolimus 0.034 | idasanutlin -0.093 | alisertib 0.009 | [2] 0.15 | gefitinib 0.043 | [3] 0.004 | lapatinib -0.042 | pictilisib 0.136

CPT1A (UniProt P50416)
inactive: [1] 0.073 | filanesib 0.204 | zotarolimus 0.118 | idasanutlin 0.086 | alisertib 0.235 | [2] 0.308 | gefitinib 0.028 | [3] -0.151 | lapatinib 0.1 | pictilisib 0.257

CDK13 (UniProt Q14004)
inactive: [1] -0.323 | filanesib 0.169 | zotarolimus 0.029 | idasanutlin 0.215 | alisertib -0.141 | [2] -0.197 | gefitinib 0.001 | [3] 0.037 | lapatinib 0.054 | pictilisib -0.048

CERT isoform 3 (UniProt Q9Y5P4)
UniProt Q9Y5P4, sequence (Q9Y5P4 whole entry, looked up): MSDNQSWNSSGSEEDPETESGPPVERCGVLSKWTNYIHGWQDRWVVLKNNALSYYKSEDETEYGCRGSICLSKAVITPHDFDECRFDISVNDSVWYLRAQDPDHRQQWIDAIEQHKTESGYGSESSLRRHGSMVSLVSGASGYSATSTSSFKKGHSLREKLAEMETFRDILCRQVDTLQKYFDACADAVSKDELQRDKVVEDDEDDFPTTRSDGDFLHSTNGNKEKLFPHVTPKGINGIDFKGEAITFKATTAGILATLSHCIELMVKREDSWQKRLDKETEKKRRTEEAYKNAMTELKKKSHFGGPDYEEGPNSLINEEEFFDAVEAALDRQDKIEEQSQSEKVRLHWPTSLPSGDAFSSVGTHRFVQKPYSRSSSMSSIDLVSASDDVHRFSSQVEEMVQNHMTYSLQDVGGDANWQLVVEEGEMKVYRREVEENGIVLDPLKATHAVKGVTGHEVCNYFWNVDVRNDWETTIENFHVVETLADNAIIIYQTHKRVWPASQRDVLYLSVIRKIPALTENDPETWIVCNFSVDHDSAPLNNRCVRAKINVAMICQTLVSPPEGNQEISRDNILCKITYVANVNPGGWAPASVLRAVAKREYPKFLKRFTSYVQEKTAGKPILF
inactive: [1] -0.025 | filanesib 0.001 | zotarolimus 0.2 | idasanutlin -0.145 | alisertib -0.064 | [2] -0.201 | gefitinib 0.157 | [3] -0.004 | lapatinib 0.247 | pictilisib 0.186

COASY isoform 2 (UniProt Q13057)
inactive: [1] 0.034 | filanesib -0.061 | zotarolimus 0.024 | idasanutlin -0.071 | alisertib -0.038 | [2] 0.01 | gefitinib -0.038 | [3] 0.045 | lapatinib 0.043 | pictilisib 0.028

CASTOR2 (UniProt A6NHX0)
UniProt A6NHX0, sequence (A6NHX0 whole entry, looked up): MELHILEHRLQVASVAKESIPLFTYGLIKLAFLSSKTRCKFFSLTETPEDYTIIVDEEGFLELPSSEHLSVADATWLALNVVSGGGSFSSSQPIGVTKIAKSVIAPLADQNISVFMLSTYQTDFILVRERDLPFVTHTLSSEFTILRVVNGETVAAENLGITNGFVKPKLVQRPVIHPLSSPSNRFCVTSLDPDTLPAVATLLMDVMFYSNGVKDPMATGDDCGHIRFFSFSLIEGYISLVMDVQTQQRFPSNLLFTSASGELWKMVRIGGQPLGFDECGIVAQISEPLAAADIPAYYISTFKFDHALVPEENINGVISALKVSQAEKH
inactive: [1] 0.04 | filanesib -0.042 | zotarolimus -0.038 | idasanutlin 0.027 | alisertib -0.08 | [2] 0.194 | gefitinib -0.053 | [3] 0.063 | lapatinib -0.108 | pictilisib -0.042

CMTR1 (UniProt Q8N1G2)
inactive: filanesib 0.001 | zotarolimus -0.013 | idasanutlin -0.052 | alisertib -0.026 | [2] 0.065 | gefitinib 0.025 | [3] 0.017 | lapatinib -0.012 | pictilisib 0.009
active: [1] -0.337
